Among the data in PMC5700166 are binding signal values, retold here.

Positions count from the first letter of the chain named.

What all share (assay): protein-binding microarray (PBM); PBM: ~300 nM protein, 6 mM HEPES pH 7.8, 80 mM KCl, 0.5 mM EDTA, 0.5 mM EGTA, 6% glycerol, 35 ng/ul poly-dIdC, 1% milk, 1 h, room temperature; Ap Aiptasia and Nv Nematostella (sea anemones) / Co Capsaspora / Aq Amphimedon (sponge) / Dm Drosophila / Hu human; RHD is the Rel homology domain; high values mean tight binding
Holding throughout (conditions): dsDNA, one strand shown

Experiment [1] addresses T1, GST-Ap-NF-kB RHD (Exaiptasia pallida (Aiptasia), UniProt A0A913YAJ5 2-422).
T1 sequence: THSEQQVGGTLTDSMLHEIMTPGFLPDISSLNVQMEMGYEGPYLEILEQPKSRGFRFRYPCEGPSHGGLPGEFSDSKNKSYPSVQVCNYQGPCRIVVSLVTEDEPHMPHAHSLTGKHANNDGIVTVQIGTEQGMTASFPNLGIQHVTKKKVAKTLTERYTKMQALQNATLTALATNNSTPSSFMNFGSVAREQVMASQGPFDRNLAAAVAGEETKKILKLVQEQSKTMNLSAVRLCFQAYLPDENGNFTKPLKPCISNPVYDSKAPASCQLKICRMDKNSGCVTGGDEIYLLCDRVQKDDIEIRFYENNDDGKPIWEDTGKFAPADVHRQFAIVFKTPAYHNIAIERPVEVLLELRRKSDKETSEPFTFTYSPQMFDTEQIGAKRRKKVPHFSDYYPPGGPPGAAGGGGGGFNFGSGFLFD

The target of experiment [2] is T2, GST-Nv-NF-kB (Cys allele) (Nematostella vectensis, UniProt E5G601 2-411).
T2 sequence: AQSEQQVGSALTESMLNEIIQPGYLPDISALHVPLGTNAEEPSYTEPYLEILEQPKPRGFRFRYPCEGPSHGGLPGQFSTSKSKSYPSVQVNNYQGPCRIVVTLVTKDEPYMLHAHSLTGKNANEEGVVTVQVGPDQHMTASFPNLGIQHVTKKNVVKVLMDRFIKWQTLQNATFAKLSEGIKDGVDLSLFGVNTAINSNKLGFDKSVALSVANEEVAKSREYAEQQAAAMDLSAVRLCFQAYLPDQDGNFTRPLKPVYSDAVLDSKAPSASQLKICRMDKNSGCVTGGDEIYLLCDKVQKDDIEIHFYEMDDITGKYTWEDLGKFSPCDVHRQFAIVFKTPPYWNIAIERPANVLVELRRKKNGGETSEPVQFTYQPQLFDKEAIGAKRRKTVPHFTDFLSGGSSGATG

Experiment [3] addresses T3, GST-Nv-NF-kB (Ser allele) (Nematostella vectensis, UniProt A7UNT2 2-411).
T3 sequence: T2 sequence with Q21R, C66S, S207N, E215Q, V217A, E225K, A268E, D399E

The target in experiment [4] is T4, GST-Co-NF-kB (Capsaspora owczarzaki, UniProt F1ARL5 200-546).
T4 sequence: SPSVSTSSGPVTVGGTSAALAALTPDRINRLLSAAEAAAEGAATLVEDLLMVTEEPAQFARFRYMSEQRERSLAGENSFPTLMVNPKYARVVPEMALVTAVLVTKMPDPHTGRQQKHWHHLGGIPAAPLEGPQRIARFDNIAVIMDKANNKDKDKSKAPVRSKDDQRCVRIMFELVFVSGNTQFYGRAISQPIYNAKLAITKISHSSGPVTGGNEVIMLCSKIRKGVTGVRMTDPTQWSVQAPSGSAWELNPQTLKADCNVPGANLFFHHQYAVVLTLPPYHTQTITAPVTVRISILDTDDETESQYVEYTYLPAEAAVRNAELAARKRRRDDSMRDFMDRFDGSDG

The target in experiment [5] is T5, GST-Dm-Relish (Drosophila melanogaster, UniProt Q94527 99-473).
T5 sequence: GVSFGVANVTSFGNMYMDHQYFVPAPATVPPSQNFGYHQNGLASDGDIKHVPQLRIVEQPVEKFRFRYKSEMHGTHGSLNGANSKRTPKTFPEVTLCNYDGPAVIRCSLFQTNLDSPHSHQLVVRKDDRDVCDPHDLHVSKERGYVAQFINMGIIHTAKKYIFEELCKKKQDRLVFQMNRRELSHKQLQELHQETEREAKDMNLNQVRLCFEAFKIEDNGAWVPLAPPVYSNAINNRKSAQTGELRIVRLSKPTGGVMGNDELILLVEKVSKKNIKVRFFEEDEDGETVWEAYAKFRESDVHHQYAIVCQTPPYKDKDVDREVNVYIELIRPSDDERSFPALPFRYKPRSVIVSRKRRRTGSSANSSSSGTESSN

In experiment [6] the target is T6, GST-Aq-NF-kB (Amphimedon queenslandica, UniProt A9Y5G7 2-389).
T6 sequence: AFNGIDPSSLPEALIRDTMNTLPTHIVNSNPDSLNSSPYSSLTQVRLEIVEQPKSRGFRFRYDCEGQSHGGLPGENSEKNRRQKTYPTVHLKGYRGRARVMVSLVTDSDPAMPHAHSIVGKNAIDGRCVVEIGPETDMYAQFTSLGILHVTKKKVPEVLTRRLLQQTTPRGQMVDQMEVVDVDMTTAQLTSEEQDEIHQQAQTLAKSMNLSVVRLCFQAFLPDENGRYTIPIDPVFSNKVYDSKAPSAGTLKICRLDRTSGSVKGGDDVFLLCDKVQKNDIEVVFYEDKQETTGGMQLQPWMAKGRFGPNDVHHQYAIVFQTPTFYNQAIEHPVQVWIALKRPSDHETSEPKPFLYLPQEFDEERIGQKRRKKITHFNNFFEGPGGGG

Experiment [7] concerns the target GST-Hu-p50 (Homo sapiens, UniProt P19838 7-356).

Sequence of GST-Hu-p50 (P19838 7-356): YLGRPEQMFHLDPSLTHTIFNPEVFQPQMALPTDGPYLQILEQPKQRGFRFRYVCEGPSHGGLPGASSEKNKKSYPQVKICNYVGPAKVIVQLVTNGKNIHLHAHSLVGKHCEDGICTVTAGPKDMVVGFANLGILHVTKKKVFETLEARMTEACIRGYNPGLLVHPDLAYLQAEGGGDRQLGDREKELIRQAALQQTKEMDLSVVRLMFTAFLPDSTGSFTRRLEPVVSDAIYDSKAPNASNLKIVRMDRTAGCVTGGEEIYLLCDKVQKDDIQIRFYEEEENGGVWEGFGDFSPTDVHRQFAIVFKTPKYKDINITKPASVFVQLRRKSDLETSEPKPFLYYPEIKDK

Consider “CCGATTAACATCAGAAGTTCCCCTGATGTTAATCGGGTCTTGATTCGCTTGACGCTGCTG”, for which the binding signal was 7.97 z-score in experiment [1]; 8.26 z-score in experiment [2]; 8.1 z-score in experiment [3]; 7.36 z-score in experiment [4]; 8 z-score in experiment [5]; 7.04 z-score in experiment [6]. Besides, in experiment [7], the binding signal was 5.84 z-score.
Take “CCGATTAACATCAAAATAGTCCCTGATGTTAATCGGGTCTTGATTCGCTTGACGCTGCTG”: the binding signal stood at 7.45 z-score in experiment [1]; 7.77 z-score in experiment [2]; 7.5 z-score in experiment [3]; 2.01 z-score in experiment [4]; 4.37 z-score in experiment [5]; 6.34 z-score in experiment [6]. Also, the binding signal in experiment [7] turned out to be 5.5 z-score.
Take “CCGATTAACATCAAATTCCCCCGTGATGTTAATCGGGTCTTGATTCGCTTGACGCTGCTG”: the binding signal was found to be 9.52 z-score in experiment [1]; 8.91 z-score in experiment [2]; 9.58 z-score in experiment [3]; 11 z-score in experiment [4]; 8.23 z-score in experiment [5]; 7.32 z-score in experiment [6]. In experiment [7], this sequence registered a binding signal of 7.06 z-score.
With “CCGATTAACATCAGGGGAACAACTGATGTTAATCGGGTCTTGATTCGCTTGACGCTGCTG”, the binding signal is 5.15 z-score in experiment [1]; 4.83 z-score in experiment [2]; 5.57 z-score in experiment [3]; 5.75 z-score in experiment [4]; 8.64 z-score in experiment [5]; 5.43 z-score in experiment [6]. The same sequence showed a binding signal in experiment [7] of 3.48 z-score.
Turning to “CCGATTAACATCAAGCATTTCCCTGATGTTAATCGGGTCTTGATTCGCTTGACGCTGCTG”, the binding signal in experiment [1] came out at 2.4 z-score; in experiment [2], 4.4 z-score; in experiment [3], 4.14 z-score; in experiment [4] it was 2.36 z-score; in experiment [6] it was 3.63 z-score; in experiment [7], 2.72 z-score.
Turning to “CCGATTAACATCAGGGGAATACATGATGTTAATCGGGTCTTGATTCGCTTGACGCTGCTG”, the binding signal in experiment [1] was 6.98 z-score; in experiment [2] it was 8.02 z-score; in experiment [3], 7.97 z-score; in experiment [4], 6.18 z-score; in experiment [5], 6.02 z-score; in experiment [6], 5.87 z-score. Further, the binding signal in experiment [7] was 5.42 z-score.
As to “CCGATTAACATCAAAAATTCCCCTGATGTTAATCGGGTCTTGATTCGCTTGACGCTGCTG”, the binding signal in experiment [1] worked out at 10.4 z-score; in experiment [2], 12.8 z-score; in experiment [3] it was 14 z-score; in experiment [4], 9.75 z-score; in experiment [5], 9.69 z-score; in experiment [6], 9.6 z-score. This sequence also came in with a binding signal in experiment [7] of 7.99 z-score.
Regarding “CCGATTAACATCAGGGAGTACCCTGATGTTAATCGGGTCTTGATTCGCTTGACGCTGCTG”, the binding signal is 5.7 z-score in experiment [1]; 4.14 z-score in experiment [2]; 3.49 z-score in experiment [3]; 1.84 z-score in experiment [4]; 8.1 z-score in experiment [5]; 6.66 z-score in experiment [6]. The sequence further returned a binding signal in experiment [7] of 3.38 z-score.
For “CCGATTAACATCAGAGTGGGAAATGATGTTAATCGGGTCTTGATTCGCTTGACGCTGCTG”, the binding signal in experiment [1] came out at 1 z-score; in experiment [2], 2.45 z-score; in experiment [3], 1.89 z-score; in experiment [4], 2.83 z-score; in experiment [6], 1.64 z-score; in experiment [7], 2.27 z-score.
Consider “CCGATTAACATCACACATGCCCCTGATGTTAATCGGGTCTTGATTCGCTTGACGCTGCTG”, for which the binding signal in experiment [1] was found to be 1.13 z-score; in experiment [2], 1.37 z-score; in experiment [3], 1.04 z-score; in experiment [4], 1.12 z-score; in experiment [6] it was 1.68 z-score; in experiment [7], 1.36 z-score.
As for “CCGATTAACATCAGGGAAAGATATGATGTTAATCGGGTCTTGATTCGCTTGACGCTGCTG”, the binding signal turned out to be 2.67 z-score in experiment [1]; 4.29 z-score in experiment [2]; 4.52 z-score in experiment [3]; 4.56 z-score in experiment [4]; 5.22 z-score in experiment [6]; 3.62 z-score in experiment [7].
Take “CCGATTAACATCAAGTGGGAAAATGATGTTAATCGGGTCTTGATTCGCTTGACGCTGCTG”: the binding signal stood at 1.71 z-score in experiment [1]; 4.11 z-score in experiment [2]; 4.29 z-score in experiment [3]; 2.91 z-score in experiment [4]; 2.08 z-score in experiment [6]; 2.66 z-score in experiment [7].
